PubChem BioAssay (NCATS)
Values joined by “and” are separate entries in the source; they are usually repeats but may differ in a detail not shown here. Equal entries are not always repeated. Inconclusive results are not listed. A number with no mark means an inactive call. Active and inactive are the calls of the source. Unless noted, the call rests on the fitted dose curve; in most records, active means well fitted curve in either direction with a large enough effect (not every such curve was filed as active); inconclusive means small, poorly fitted or top-dose-only effect, or another doubt; inactive means flat fitted curve, though single readings scatter.

Tests used:
[1] = AP1 Signaling Pathway (AID 357); conditions: ME-180 AP-1-bla reporter, EGF-induced, beta-lactamase ratio, 5 h;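 further: ME-180 reporter cells stimulated with EGF at its EC50 level; on the % scale 0 is the no-effect control and ±100 the full control effect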
Outline: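 AP-1-bla ME-180 cells, Opti-MEM + 0.5% dialyzed FBS, plated overnight 37 °C. Cpd titration + EC50 EGF, 5 h 37 °C. CCF4 2.5 h RT; ex 405, em 460/530 ratio → %activity, AC50.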

[2] = biological target: Cytochrome P450 1A2 (Homo sapiens) (UniProt P05177); assay: p450-cyp1a2 (AID 410; calls by dose curve; further: potency means the concentration at half of the fitted maximal effect;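 on activity change, negative = inhibition: -100% = full effect of reference inhibitor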); conditions: recombinant CYP1A2, luciferin-ME demethylation, luminescence; series mostly up to 57 µM
Cytochrome P450 1A2 (Homo sapiens), sequence (P05177 whole entry, looked up): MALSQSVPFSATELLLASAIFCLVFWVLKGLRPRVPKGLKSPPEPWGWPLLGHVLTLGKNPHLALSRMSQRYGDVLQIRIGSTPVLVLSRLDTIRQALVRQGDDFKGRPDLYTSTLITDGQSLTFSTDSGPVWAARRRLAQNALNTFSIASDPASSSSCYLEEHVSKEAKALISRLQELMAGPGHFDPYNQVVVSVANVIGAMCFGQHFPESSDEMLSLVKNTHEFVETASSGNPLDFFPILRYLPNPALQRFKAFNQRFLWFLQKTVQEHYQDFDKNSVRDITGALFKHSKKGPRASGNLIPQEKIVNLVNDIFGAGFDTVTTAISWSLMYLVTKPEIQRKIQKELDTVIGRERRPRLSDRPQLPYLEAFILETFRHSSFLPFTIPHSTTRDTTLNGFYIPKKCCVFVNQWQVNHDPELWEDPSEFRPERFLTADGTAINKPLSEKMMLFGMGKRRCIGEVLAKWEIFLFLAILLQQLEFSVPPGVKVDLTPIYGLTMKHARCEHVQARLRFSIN
Outline: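 Luminescent readout of luciferin formed from Luciferin-ME by human CYP1A2; data normalized against complete inhibition by 57 uM furafylline. Enzyme 20nM, substrate 100uM at Km, 100mM KPO4 buffer, 60 min reaction at room temperature.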

[3] = NFAT Signaling Pathway (AID 444); conditions: Jurkat NFAT-bla M1, carbachol, beta-lactamase ratio, 5 h;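 further: carbachol stimulus at about its EC50 of 1 µM final; on the % scale 0 is the no-effect control and ±100 the full control effect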
Outline: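 Jurkat cells carrying an NFAT-driven β-lactamase reporter and co-transfected muscarinic M1 receptor were treated with compound plus carbachol (1 uM final, an EC50 level) for 5 h at 37 °C. CCF4 loading followed for 1 h at RT; 460/530 nm ratio gave %activity.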

[4] = Stat Signaling Pathway (AID 446); conditions: ME-180 SIE beta-lactamase reporter, IL-6 stimulated, 5 h;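 further: ME-180 cervical cancer cells given 40 pM IL-6 alongside compound; SIE-controlled beta-lactamase reporter measured as 460/530 nm FRET emission ratio; on the % scale 0 is the no-effect control and ±100 the full control effect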
Outline: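 Reporter line: ME-180 cervical carcinoma, SIE-beta-lactamase. Treatment: compound with 40 pM IL-6, 5 hrs, 37 C, in low-serum OPTI-MEM with 10 mM HEPES pH 7.3. Detection: 460/530 nm fluorescence.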

[5] = Cell Viability - BJ (AID 421; calls by dose curve;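 further: potency means the concentration at half of the fitted maximal effect; cells exposed to compound for 40 hours at 37 °C before readout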); conditions: BJ fibroblast viability, qHTS
Outline: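 Cytotoxicity as drop in intracellular ATP (CellTiter-Glo, 20 min RT) after 40 hr compound exposure of BJ fibroblasts at 37 °C. Titrations scaled between DMSO and 100 uM tamoxifen, Hill-fitted for AC50.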

[6] = Cell Viability - Jurkat (AID 426;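 active means dose-dependent loss of cell ATP signal giving a full or clear fitted curve, ranked by lower potency value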;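 further: potency means the concentration at half of the fitted maximal effect; cells exposed to compound for 40 hours at 37 °C before ATP read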); conditions: qHTS
Outline: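 qHTS, 1536-well; Jurkat E6-1, 5000 cells/well, complete medium; cpd 40 hr, 37 °C; CellTiter-Glo 20 min RT; luminescence. AC50 by Hill fit.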

[7] = Cell Viability - Hek293 (AID 427;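 active means compounds whose dose-response curve shows a full or clear partial loss of cell viability, called from curve shape rather than a numeric limit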;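 further: potency means the concentration at half of the fitted maximal effect; cells exposed to compound for 40 hours at 37 °C before reading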); conditions: qHTS
Outline: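 Luminescent ATP content (CellTiter-Glo, 20 min at room temperature) was measured after a 40 hr, 37 °C compound exposure of HEK293 cells. AC50 values came from Hill-equation fits of qHTS concentration-response data normalized to DMSO and 100 uM tamoxifen.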

[8] = Cell Viability - HepG2 (AID 433; calls by dose curve;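 further: potency means the concentration at half of the fitted maximal effect; cells exposed to compound for 40 hours; potency for ATP loss meaning cytotoxicity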); conditions: qHTS
Outline: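 In this qHTS format, a 40 h, 37 °C compound incubation of HepG2 cells in complete medium precedes a 20 min CellTiter-Glo step at room temperature. Tamoxifen and doxorubicin serve as positive controls; Hill-equation fits yield AC50.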

[9] = Cell Viability - MRC5 (AID 434; calls by dose curve;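 further: potency means the concentration at half of the fitted maximal effect; cells exposed to compound for 40 hours at 37 °C; potency reflects cytotoxicity seen as loss of intracellular ATP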); conditions: MRC5 lung fibroblast viability, qHTS
Outline: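 MRC5 normal human lung fibroblasts (1500/well) were treated with compounds for 40 hr at 37 °C in complete medium, and viable cells were measured as intracellular ATP by CellTiter-Glo luminescence. AC50 came from Hill fits, normalized to DMSO and 100 uM tamoxifen.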

[10] = Cell Viability - SK-N-SH (AID 435; calls by dose curve;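 further: potency means the concentration at half of the fitted maximal effect; compound exposure lasted 40 h at 37 °C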); conditions: SK-N-SH neuroblastoma cell viability qHTS
Outline: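 Human neuroblastoma line, 40 h exposure at 37 °C, ATP quantified via luciferase luminescence; DMSO and 100 uM tamoxifen define 0 and 100% inhibition for AC50 fitting.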

Structure (SMILES): Cc1nccc2c1[nH]c1ccccc12
- activity change, negative = inhibition ([1]; at 17.2 µM (top of the series)): -6.36%
- activity change, negative = inhibition ([1]; at 38 µM (top of the series)): -14.9%
- Potency [2]: 3.98 µM (active) and 1.26 µM (active) and 631 nM (active)
- activity change, negative = inhibition ([3]; at 17.2 µM (top of the series)): -12.1%
- activity change, negative = inhibition ([3]; at 38 µM (top of the series)): -12.6%
- activity, negative = inhibition ([4]; at 17.2 µM (top of the series)): 1.58%
- activity, negative = inhibition ([4]; at 38 µM (top of the series)): 11%

Structure (SMILES): NCCc1c[nH]c2ccc(O)cc12
- activity change, negative = inhibition ([1]; at 17.2 µM (top of the series)): 7.63%
- activity change, negative = inhibition ([1]; at 38 µM (top of the series)): 7.62%
- Potency [2]: 7.94 µM (active) and 2 µM (active)
- activity change, negative = inhibition ([3]; at 17.2 µM (top of the series)): -8.4%
- activity change, negative = inhibition ([3]; at 38 µM (top of the series)): 4.18%
- activity, negative = inhibition ([4]; at 17.2 µM (top of the series)): -0.625%
- activity, negative = inhibition ([4]; at 38 µM (top of the series)): -13.2%

Structure (SMILES): CC[C@@]1(O)C(=O)OCc2c1cc1n(c2=O)Cc2cc3ccccc3nc2-1
- activity change, negative = inhibition ([1]; at 17.2 µM (top of the series)): -111% (active)
- activity change, negative = inhibition ([1]; at 38 µM (top of the series)): -97.5% (active)
- Potency [2]: 7.94 µM (active) and 2.51 µM (active) and 1.58 µM (active)
- activity change, negative = inhibition ([3]; at 17.2 µM (top of the series)): -85.5% (active)
- activity change, negative = inhibition ([3]; at 38 µM (top of the series)): -97% (active)
- activity, negative = inhibition ([4]; at 17.2 µM (top of the series)): -95.6% (active)
- activity, negative = inhibition ([4]; at 38 µM (top of the series)): 42.7% (active)

Structure (SMILES): CCCN(CCC)[C@@H]1CCc2ccc(O)cc2C1
- activity change, negative = inhibition ([1]; at 38 µM (top of the series)): 4.4% and -2.26%
- Potency [2]: inactive
- activity, negative = inhibition ([4]; at 38 µM (top of the series)): -20.3% and 11.5%

Structure (SMILES): Nc1ccc([N+](=O)[O-])cc1
- Potency [5]: > 92 µM
- Potency [6]: > 92 µM
- Potency [7]: > 92 µM
- Potency [8]: > 92 µM
- Potency [9]: > 92 µM
- Potency [10]: > 92 µM

Structure (SMILES): Nc1ccc(Sc2ccc(N)cc2)cc1
- Potency [5]: > 92 µM
- Potency [6]: > 92 µM
- Potency [7]: > 92 µM
- Potency [8]: > 92 µM
- Potency [9]: > 92 µM
- Potency [10]: > 92 µM
